Screen size: about 310,000 compounds; about 14,000 (4.5%) showed an effect of 50% or more. Effects have a minus sign here. This is one part of a sample in which strong results are shown more often than they occur.
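Also: peak tail current of the secondary pulse compared with the same well before compound.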

The test deals with human ether-à-go-go-related gene (hERG) potassium channel (human, UniProt Q12809). The test is described as follows: primary screen, population patch clamp on CHO cells stably expressing hERG; higher = less effect of the substance. On the procedure: Briefly, Chinese hamster ovary (CHO) cells stably expressing the hERG channel were dislodged from tissue culture flasks and dispensed into PPC plates. […] During the recording, background leak currents were estimated by a 100 ms step to -80 mV from an initial holding potential of -70 mV and subtracted from the subsequent current measurement. The campaign was conducted in two phases using slight differences in recording protocol. In the first phase, the initial voltage pulse used a 100 ms step to -30 mV from a holding potential of -70 mV, a 2 s conditioning step to +25 mV, and a 2 s test step to -30 mV. During the second phase of the screen, the potential during the conditioning step was raised to +45 mV. In both phases of the campaign, a secondary voltage pulse was applied using the same parameters as the second phase initial pulse. The initial and secondary pulses were applied in the absence of compound, and upon application of 1 μM and 10 μM test concentrations. […]
Chain of human ether-à-go-go-related gene (hERG) potassium channel (Q12809 whole entry, looked up): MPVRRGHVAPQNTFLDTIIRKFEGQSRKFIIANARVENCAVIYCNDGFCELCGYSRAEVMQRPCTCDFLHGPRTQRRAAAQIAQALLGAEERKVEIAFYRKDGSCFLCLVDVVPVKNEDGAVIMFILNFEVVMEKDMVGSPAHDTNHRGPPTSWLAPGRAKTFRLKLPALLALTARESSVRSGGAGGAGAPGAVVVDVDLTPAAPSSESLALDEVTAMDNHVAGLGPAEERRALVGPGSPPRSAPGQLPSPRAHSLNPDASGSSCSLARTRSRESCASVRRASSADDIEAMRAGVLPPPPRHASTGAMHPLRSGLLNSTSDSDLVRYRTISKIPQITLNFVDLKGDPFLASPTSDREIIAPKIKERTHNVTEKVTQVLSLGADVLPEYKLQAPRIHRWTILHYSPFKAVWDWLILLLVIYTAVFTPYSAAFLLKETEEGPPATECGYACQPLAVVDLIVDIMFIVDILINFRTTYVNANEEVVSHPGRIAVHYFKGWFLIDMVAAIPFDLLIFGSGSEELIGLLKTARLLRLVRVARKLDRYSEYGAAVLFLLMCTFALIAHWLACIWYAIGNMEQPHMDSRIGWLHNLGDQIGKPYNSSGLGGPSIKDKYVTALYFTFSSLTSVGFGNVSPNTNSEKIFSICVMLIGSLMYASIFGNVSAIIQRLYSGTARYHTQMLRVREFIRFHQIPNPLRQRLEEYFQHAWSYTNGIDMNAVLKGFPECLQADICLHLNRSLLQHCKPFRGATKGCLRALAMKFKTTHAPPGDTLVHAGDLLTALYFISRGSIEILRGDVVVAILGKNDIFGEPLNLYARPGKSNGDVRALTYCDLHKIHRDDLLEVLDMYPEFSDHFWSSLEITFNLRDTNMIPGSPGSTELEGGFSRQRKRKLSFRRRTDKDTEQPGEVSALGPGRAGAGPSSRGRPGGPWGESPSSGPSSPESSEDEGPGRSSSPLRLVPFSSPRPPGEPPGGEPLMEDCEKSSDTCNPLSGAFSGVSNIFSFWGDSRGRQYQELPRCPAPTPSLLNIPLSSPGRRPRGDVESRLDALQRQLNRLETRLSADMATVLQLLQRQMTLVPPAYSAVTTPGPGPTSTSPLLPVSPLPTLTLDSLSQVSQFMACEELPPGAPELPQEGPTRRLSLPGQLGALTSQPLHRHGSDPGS
With `Cc1cccc(OCCC(=O)Nc2ccc(N3CCOCC3)cc2N2CCOCC2)c1`, the “hERG current change (%, negative = inhibition) at 10uM” value is reported as -19.7%.

Take `COc1ccc(C(=O)N2CCN(c3ccc(C(C)=O)cc3F)CC2)cc1S(=O)(=O)NC1CC1`: the “hERG current change (%, negative = inhibition) at 10uM” value is reported as -37.5%.

Regarding `Clc1ccc(C[n+]2cc(-c3ccc(Cl)cc3)n3c2CCC3)cc1.[Cl-]`, the “hERG current change (%, negative = inhibition) at 10uM” value is listed as -61.9%.

On to `COC(=O)c1ccc(OC)c(CSc2nnc(COc3ccccc3)o2)c1`, for which the “hERG current change (%, negative = inhibition) at 10uM” value came to -17.7%.

On to `N#CC1=C(SCc2ccc(C#N)cc2)N=C(N)C(c2nc(-c3ccccc3)cs2)C12CCCCC2` (stereo not shown), for which the “hERG current change (%, negative = inhibition) at 10uM” value was 12.3%.

Regarding `CN(C)S(=O)(=O)c1ccc(N2CCCC2)c(C(=O)NC(c2ccccc2)c2ccccc2)c1`, the “hERG current change (%, negative = inhibition) at 10uM” value was found to be 6.73%.

With `CCN1CCN(CC(O)COCCOc2ccc(Br)cc2)CC1.Cl` (stereo not shown), the “hERG current change (%, negative = inhibition) at 10uM” value is -12.3%.

As to `CCCCC[C@H]1CN(CCc2ccccc2)C(=O)[C@@H]1CC(=O)NCc1ccc(OC)cc1`, the “hERG current change (%, negative = inhibition) at 10uM” value is recorded as -61.8%.

As to `Cc1ccc(Cn2c(=O)c3ccccc3n3c(CCC(=O)NCCN4CCOCC4)nnc23)cc1`, the “hERG current change (%, negative = inhibition) at 10uM” value is reported as -19.5%.

Take `O=C(Nc1cccc(S(=O)(=O)N2CCOCC2)c1)c1ccc2c(=O)n3c(nc2c1)CCCCC3`: the “hERG current change (%, negative = inhibition) at 10uM” value is given as -73.3%.

Regarding `F[B-](F)(F)F.OCCCCC[NH+]=c1cc(-c2ccccc2)oc2ccc(Cl)cc12`, the “hERG current change (%, negative = inhibition) at 10uM” value was -80.3%.

For `CCCCCCCCS(=O)C1CCS(=O)(=O)C1` (stereo not shown), the “hERG current change (%, negative = inhibition) at 10uM” value is 4.04%.

Turning to `CCOC(=O)C1(Cc2ccccc2C(F)(F)F)CCN(Cc2ccon2)CC1`, the “hERG current change (%, negative = inhibition) at 10uM” value is -2.88%.

Turning to `O=[N+]([O-])c1ccccc1NCc1ccccc1Cl`, the “hERG current change (%, negative = inhibition) at 10uM” value came to -4.13%.

Take `Cc1ccc(C)n1-c1ccc(-c2nnco2)cc1`: the “hERG current change (%, negative = inhibition) at 10uM” value stood at 8.42%.

Turning to `COc1ccc(Cl)cc1C(=O)C1CCCN(CCO)C1` (stereo not shown), the “hERG current change (%, negative = inhibition) at 10uM” value is given as -11.2%.

Regarding `Cc1ccc(C(=O)Nc2ccc(S(=O)(=O)N3CCOCC3)cc2)cc1Br`, the “hERG current change (%, negative = inhibition) at 10uM” value is 3.46%.

In the case of `CSc1ccc(Cl)c(C(=O)OCC(=O)NCC(C)C)c1`, the “hERG current change (%, negative = inhibition) at 10uM” value was -21%.

For the compound `Cc1ccc2c(c1)N(CC(=O)N1CCCc3ccccc31)C(=O)CO2`, the “hERG current change (%, negative = inhibition) at 10uM” value is recorded as -8.16%.

Take `Fc1ccc(N2CCN(Cc3c[nH]c4ccccc34)CC2)cc1`: the “hERG current change (%, negative = inhibition) at 10uM” value is -68.3%.

Take `CSc1cccc(NC(=O)/C=C/c2ccco2)c1`: the “hERG current change (%, negative = inhibition) at 10uM” value is given as 1.51%.

Regarding `CCOC(=O)N1CCC(N2Cc3cccc(C(=O)Nc4ccc(OCC)cc4)c3C2=O)CC1`, the “hERG current change (%, negative = inhibition) at 10uM” value was determined as 9.07%.

For the compound `CC(=O)N1N=C2/C(=C/c3ccccc3)CCCC2C1c1ccccc1` (stereo not shown), the “hERG current change (%, negative = inhibition) at 10uM” value is -10.5%.

As for `CC(C)(C)c1ccc(OC(=O)c2ccc3snnc3c2)cc1`, the “hERG current change (%, negative = inhibition) at 10uM” value is given as 20.4%.

On to `CCOC(=O)c1c(C)[nH]c(C)c1C(=O)COC(=O)/C=C/c1cccc(C(F)(F)F)c1`, for which the “hERG current change (%, negative = inhibition) at 10uM” value is reported as 1.35%.

As for `NC(=O)c1ccc(NC(=O)c2cc(S(=O)(=O)N3CCCCC3)ccc2N2CCOCC2)cc1`, the “hERG current change (%, negative = inhibition) at 10uM” value is listed as -13.9%.

As for `Cn1cnnc1SCC(=O)Nc1cccc(S(=O)(=O)N2CCCCCC2)c1`, the “hERG current change (%, negative = inhibition) at 10uM” value is -17.4%.

On to `CCOC(=O)c1c(NC(=O)c2ccccc2C(=O)O)sc2c1CCC2`, for which the “hERG current change (%, negative = inhibition) at 10uM” value amounted to -1.15%.

For `O=C(CSc1nc2ccccc2n1CC(=O)NCc1ccccc1)NCc1ccco1`, the “hERG current change (%, negative = inhibition) at 10uM” value turned out to be -20.2%.

Regarding `CCC(C)CCN1C(Nc2ccccc2)=NC[C@@H]1Cc1ccccc1` (stereo partly shown), the “hERG current change (%, negative = inhibition) at 10uM” value was -59.6%.

`CC(=O)c1cc(C(=O)N2CCCC(C(=O)c3ccc(Cl)cc3)C2)cs1` (stereo not shown): the “hERG current change (%, negative = inhibition) at 10uM” value is -31.9%.

Regarding `C/C=C/c1ccc(OCCCCN2CCN(CC)CC2)c(OC)c1.O=C(O)C(=O)O`, the “hERG current change (%, negative = inhibition) at 10uM” value was -29.5%.

For the compound `Cc1ccc(C(=O)NCCCn2ccnc2)cc1[N+](=O)[O-]`, the “hERG current change (%, negative = inhibition) at 10uM” value was found to be 4.53%.

With `O=C(Cn1c(=O)oc2cc(S(=O)(=O)NCc3ccccc3)ccc21)N1CCCC1`, the “hERG current change (%, negative = inhibition) at 10uM” value was determined as 15.2%.

As for `N#C/C(=C\c1cccnc1)c1ccc(Br)cc1`, the “hERG current change (%, negative = inhibition) at 10uM” value was -5.44%.

Turning to `COc1ccc(-c2nc(Cn3c(SCc4cccc(F)c4)nc4ccncc43)c(C)o2)cc1OC`, the “hERG current change (%, negative = inhibition) at 10uM” value is -62.4%.

As to `CC1CCC(NC(=O)C2CC(=O)N(c3ccc4c(c3)OCCO4)C2)CC1` (stereo not shown), the “hERG current change (%, negative = inhibition) at 10uM” value is listed as 8.92%.

Turning to `Clc1ccc(CN2CCc3c([nH]c4ccccc34)C2)cc1Cl`, the “hERG current change (%, negative = inhibition) at 10uM” value was found to be -28.2%.

`CC1CCC(C(C)C)C(OC(=O)C2=C3c4ccccc4S(=O)(=O)N3CC2)C1` (stereo not shown): the “hERG current change (%, negative = inhibition) at 10uM” value is 12.3%.

Take `CC(C)(C#CCN1CCCCC1)OCCOC(c1ccccc1)c1ccccc1.Cl`: the “hERG current change (%, negative = inhibition) at 10uM” value worked out at -21.3%.

Turning to `CCn1c(CCNC(=O)c2ccc(OC)cc2)nnc1SCc1ccc(Cl)cc1Cl`, the “hERG current change (%, negative = inhibition) at 10uM” value is recorded as -65.6%.

Take `CCC1(C)Cc2c(sc3nnn(CC(=O)Nc4ccccc4C)c(=O)c23)CO1` (stereo not shown): the “hERG current change (%, negative = inhibition) at 10uM” value is given as -58.4%.

`C=C(C)c1cccc(C(C)(C)NC(=O)N2CCN(CC(N)=O)CC2)c1`: the “hERG current change (%, negative = inhibition) at 10uM” value amounted to 11.3%.

On to `Cn1cc([N+](=O)[O-])c(C(=O)Nc2ccc3c(c2)OCCO3)n1`, for which the “hERG current change (%, negative = inhibition) at 10uM” value is given as 5.3%.

As for `Cc1ccc(-c2c3c(=O)n(C)c(=O)n(C)c3cn2N2CCOCC2)cc1`, the “hERG current change (%, negative = inhibition) at 10uM” value came out at -40%.

Regarding `Cc1cccc(C(=O)NCCN2CCOCC2)c1[N+](=O)[O-]`, the “hERG current change (%, negative = inhibition) at 10uM” value was 4.8%.

As for `CCOC(=O)N1CCN(c2nc(-c3ccco3)cc(C(F)(F)F)n2)CC1`, the “hERG current change (%, negative = inhibition) at 10uM” value is -3.17%.

As to `CCOC(=O)c1c(NC(=O)CNC2CCCCC2)sc(C)c1C`, the “hERG current change (%, negative = inhibition) at 10uM” value is recorded as 10.3%.

`COc1ccccc1NC(=O)C(C)OC(=O)Cc1n[nH]c(=O)c2ccccc12` (stereo not shown): the “hERG current change (%, negative = inhibition) at 10uM” value is given as 9.99%.
